Compounds with a hit are over-represented: about 19% of the library has one in this group of screens.
DT40 TDP1 CPT = growth inhibition of DT40 Tdp1-/-;hTDP1 cells with camptothecin (screen for TDP1 inhibitors); chicken DT40 Tdp1-/-;hTDP1 cells + 20 nM CPT, ATP luminescence, 48 h; Potency, µM (highest dose often 46.2 µM), without a hit: at the highest dose activity change, negative = growth inhibition, actives largely listed as inhibitors; hit rate 12% among 420,000; note: nearly all actives have a fitted effect of over 55% in size
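Chicken DT40 Tdp1-/- cells stably complemented with human TDP1 were seeded at 400 cells/well in medium containing 20 nM camptothecin, exposed to pin-transferred compounds, and grown at 37 °C for at least 48 hr. Viability was read as ATP luminescence.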
KB-3-1 tox = KB-3-1 parental cell cytotoxicity; KB-3-1 viability, CellTiter-Glo ATP luminescence, 72 h; Potency, µM (titrated, usually from 46.1 µM), most hits filed as cytotoxic; hit rate 1.4% among 400,000; AID 1347075; note: nearly all actives have a fitted effect of over 60% in size
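Luminescent ATP read-out (CellTiter-Glo) measures survival of drug-naive KB-3-1 cells after 72 h compound exposure at 37 °C. Titration series was screened from lowest to highest concentration, with DMSO vehicle plates as background controls.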
HT1080-NT tox = kills 2HG-producing HT-1080-NT fibrosarcoma cells. AID 686970. Potency, µM (titrated, usually from 46.1 µM), without a hit: at the highest dose activity, negative = less viability, hits mostly cytotoxic. HT-1080-NT fibrosarcoma viability, CellTiter-Glo ATP luminescence, 48 h. hit rate 1.6% among 360,000;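 note: NT is the 2HG producing partner of a matched IDH1 knockdown line; 0% = DMSO-treated cells and -100% = media-only wells without cells; nearly all actives have a fitted effect of over 55% in size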
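Viability of the 2HG-overproducing fibrosarcoma line after 48 hours of compound exposure at 37 degrees C was determined by luminescence with CellTiter-Glo, and concentration-effect curves were then fitted and categorized.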
HT1080 IDH1KD tx = kills HT-1080 cells with IDH1 knockdown | AID 686971 | hit rate 2% among 360,000 | Potency, µM (titrated, usually from 46.1 µM), inactives show at the top dose activity, negative = toxicity, usual class: cytotoxic | HT-1080 IDH1 knockdown viability, ATP luminescence, 48 h;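 note: 0% = DMSO wells and -100% = cell-free medium wells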
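Assay cells: HT-1080 with IDH1 knockdown, 750 per well, RPMI/5% FBS. Exposure: 48 h at 37 °C following 2 h pre-incubation. Read: CellTiter-Glo luminescence; fitted concentration-response, curve class assigned.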
TDP1 cell noCPT = qHTS for Inhibitors of human tyrosyl-DNA phosphodiesterase 1 (TDP1): qHTS in cells in absence of CPT. DT40 Tdp1-/- hTDP1 cells, no CPT, ATP luminescence, 48 h. hit rate 15% among 420,000. Potency, µM (titrated, usually from 46.2 µM), for inactives: top-dose activity change, negative = growth inhibition, most hits filed as inhibitors; note: nearly all actives have a fitted effect of over 55% in size
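Compound effects on proliferation are scored in DT40 Tdp1-/-;hTDP1 cells in the absence of CPT. ATP levels (CellTiter-Glo luminescence) are recorded after a ≥48 hr, 37 °C incubation.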
KB-V1 cytotox = KB-V1 MDR subline cytotoxicity; AID 1347076; Potency, µM (doses to about 46.1 µM), hits mostly cytotoxic; hit rate 3.4% among 400,000; KB-V1 MDR cells viability, CellTiter-Glo, 72 h; note: nearly all actives have a fitted effect of over 60% in size
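KB-V1 MDR subline cells in DMEM (phenol-red free, 10% FBS) exposed to compounds in qHTS concentration series for 72 h at 37 degrees C. Viability read by CellTiter-Glo luminescence; concentration-effect curves fitted after normalization and correction.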
* marks the source's active call; other numbers are inactive results. Calls come from the whole dose curve; as a rule, active = well fitted curve in the direction sought with a large enough effect; inconclusive = small, poorly fitted or top-dose-only effect, or another doubt; inactive = no such curve, though single readings can be large; an effect the other way counts as inactive or inconclusive. Unless noted, % is set by controls: 0 for no effect and ±100 for the full control effect; potency is the fitted concentration of half-maximal effect.

How did COc1cc(OC)cc(C2=Cc3ccccc3C(CC(C)=O)N2c2ccc(-c3cncnc3)cc2)c1 (stereo unspecified) do in these assays?
DT40 TDP1 CPT: 18µM*; KB-3-1 tox: 23µM*; HT1080-NT tox: 19%; HT1080 IDH1KD tx: 3%; TDP1 cell noCPT: 16µM*; KB-V1 cytotox: inconclusive

Results for CCCCC(CCC(=O)NNC(=O)Cc1ccccc1)C(=O)O (stereo unspecified) ?
DT40 TDP1 CPT: -3%; KB-3-1 tox: inactive; HT1080-NT tox: -5%; HT1080 IDH1KD tx: 0%; TDP1 cell noCPT: 3%; KB-V1 cytotox: inactive

Results for CN(C)c1ccc(CNC(=O)C2(C)Cc3c(-c4cccc(C(N)=O)c4)ccnc3O2)cc1 (stereo unspecified) ?
DT40 TDP1 CPT: 15µM*; KB-3-1 tox: inactive; HT1080-NT tox: inconclusive; HT1080 IDH1KD tx: inconclusive; TDP1 cell noCPT: inconclusive; KB-V1 cytotox: inactive

How did CC(C)NC(=O)c1ccc(N(Cc2ccccc2)S(C)(=O)=O)cc1 do in these assays?
DT40 TDP1 CPT: 1%; KB-3-1 tox: inactive; HT1080-NT tox: 4%; HT1080 IDH1KD tx: -1%; TDP1 cell noCPT: 1%; KB-V1 cytotox: inactive

Results for CCCCn1c(/C=N/Nc2nc3ccccc3[nH]2)nc2ccccc21 ?
DT40 TDP1 CPT: 4.6µM*; KB-3-1 tox: inconclusive; HT1080-NT tox: inconclusive; HT1080 IDH1KD tx: 15µM*; TDP1 cell noCPT: 5.2µM*; KB-V1 cytotox: inactive

Results for C=CCN1C(=O)CSc2ccc(C(=O)NC3CCCCC3)cc21 ?
DT40 TDP1 CPT: inconclusive; KB-3-1 tox: inactive; HT1080-NT tox: -9%; HT1080 IDH1KD tx: -9%; TDP1 cell noCPT: inconclusive; KB-V1 cytotox: inactive

What do the screens show for `O=c1onc(-c2cccnc2)n1-c1ccccc1F`?
DT40 TDP1 CPT: -11%; KB-3-1 tox: inactive; HT1080-NT tox: 9%; HT1080 IDH1KD tx: 8%; TDP1 cell noCPT: -12%; KB-V1 cytotox: inactive

Results for CNc1ccc(/C=C/c2ccnc3ccccc23)cc1 ?
DT40 TDP1 CPT: 11µM*; KB-3-1 tox: inconclusive; TDP1 cell noCPT: 16µM*; KB-V1 cytotox: inconclusive

What do the screens show for `CCOc1ccc2nc(N=NC3=C(O)CC(C)(C)CC3=O)sc2c1`?
DT40 TDP1 CPT: 3.7µM*; KB-3-1 tox: inconclusive; HT1080-NT tox: -5%; HT1080 IDH1KD tx: -27%; TDP1 cell noCPT: 4.1µM*; KB-V1 cytotox: inactive

What do the screens show for `C[N+]1(CC(O)c2ccccc2)CCCCCC1` (stereo unspecified)?
DT40 TDP1 CPT: 9%; KB-3-1 tox: inactive; HT1080-NT tox: 7%; HT1080 IDH1KD tx: -1%; TDP1 cell noCPT: 1%; KB-V1 cytotox: inactive

Results for Cc1ccc2c(c1)/C(=C/c1ccc(F)cc1)C(=O)N2 ?
DT40 TDP1 CPT: inconclusive; KB-3-1 tox: inactive; HT1080-NT tox: inconclusive; HT1080 IDH1KD tx: inconclusive; TDP1 cell noCPT: 21µM*; KB-V1 cytotox: inactive

What do the screens show for `O=C(c1nc2ccccc2[nH]1)c1ccccc1[N+](=O)[O-]`?
DT40 TDP1 CPT: 3%; KB-3-1 tox: inconclusive; HT1080-NT tox: -1%; HT1080 IDH1KD tx: 2%; TDP1 cell noCPT: -21%; KB-V1 cytotox: inactive

How did COc1ccc(/C=C/C(=O)OCC(=O)NC(=O)NC(C)(C)C)cc1 do in these assays?
DT40 TDP1 CPT: -13%; KB-3-1 tox: inactive; HT1080-NT tox: 7%; HT1080 IDH1KD tx: 11%; TDP1 cell noCPT: -25%; KB-V1 cytotox: inactive

Results for O=C(c1cc(-c2ccc(F)cc2)no1)N1CCN(Cc2ccc3c(c2)OCO3)CC1 ?
DT40 TDP1 CPT: inconclusive; KB-3-1 tox: inactive; HT1080-NT tox: -14%; HT1080 IDH1KD tx: -13%; TDP1 cell noCPT: 16µM*; KB-V1 cytotox: inconclusive

What do the screens show for `Nc1cc(=O)nc(SCC(=O)Nc2ccc(F)cc2)n1-c1cccc(Cl)c1`?
DT40 TDP1 CPT: 1%; KB-3-1 tox: inactive; TDP1 cell noCPT: -13%; KB-V1 cytotox: inactive
